{
  "source": "PubChem BioAssay AID504329",
  "about": "(Southern Research Specialized Biocontainment Screening …, 2011)",
  "note": "In all, about 340,000 compounds went through this assay and about 1,000 (0.29%) were called active. Rule as the data show it: inconclusive = inhibition above about 27% without an active follow-up result; inactive = below that. The list is a sample of the results. Potency and affinity values are given separately.",
  "data": [
    {"assay": "NS1A inhibition, H1N1 influenza, cell based functional assay (AID 504329)", "conditions": "percent inhibition, at 12.5 µM, hits give high values", "values": [
      {"smiles": "CCOn1c(=O)c(-c2ccc(F)cc2)[n+]([O-])c2ccccc21", "inhibition": "-9.53% (inactive)"},
      {"smiles": "O=C(COc1ccc(Cl)cc1)NCc1nnc(SCC(=O)Nc2ccc(F)cc2F)o1", "inhibition": "12.3% (inactive)"},
      {"smiles": "O=C1N2CCSC2=NC1(Nc1nccs1)C(F)(F)F", "note": "(stereo not drawn)", "inhibition": "-5.52% (inactive)"},
      {"smiles": "COC(=O)c1ccccc1S(=O)(=O)N(CCCN1CCOCC1)Cc1cccs1", "inhibition": "18.3% (inactive)"},
      {"smiles": "COc1cccc(C2C(C#N)=C(N)N(N(C)C)C3=C2C(=O)CCC3)c1", "note": "(stereo not drawn)", "inhibition": "-18.6% (inactive)"},
      {"smiles": "Cc1ccc(NCc2nc3ccccc3n2C)cc1", "inhibition": "3.76% (inactive)"},
      {"smiles": "Cn1c(CNc2ccccc2)nc2ccccc21", "inhibition": "-15.8% (inactive)"},
      {"smiles": "COc1ccccc1/C=N/NC(=O)Cn1cnc([N+](=O)[O-])n1", "inhibition": "2.27% (inactive)"},
      {"smiles": "O=C(CCCn1cnc([N+](=O)[O-])n1)Nc1cc(Cl)ccc1O", "inhibition": "-2.62% (inactive)"},
      {"smiles": "Cc1cc([N+](=O)[O-])nn1CC(=O)N/N=C/c1ccccc1O", "inhibition": "13.7% (inactive)"},
      {"smiles": "O=C(Cn1cnc([N+](=O)[O-])n1)N/N=C/c1ccc2ccccc2c1", "inhibition": "-2.51% (inactive)"},
      {"smiles": "Cc1cc([N+](=O)[O-])nn1Cc1ccc(C(=O)N/N=C/c2ccc(O)cc2O)cc1", "inhibition": "2.59% (inactive)"},
      {"smiles": "O=C(Cn1cnc([N+](=O)[O-])n1)N/N=C/c1cccc(Cl)c1", "inhibition": "-19.4% (inactive)"},
      {"smiles": "Cc1ccccc1/C=N/NC(=O)Cn1cnc([N+](=O)[O-])n1", "inhibition": "0.54% (inactive)"},
      {"smiles": "O=C(Cn1cnc([N+](=O)[O-])n1)N/N=C/c1cccc2ccccc12", "inhibition": "5.61% (inactive)"},
      {"smiles": "CCN(CC)S(=O)(=O)c1ccc(Cl)c(NC(=O)COc2ccc3c(C)cc(=O)oc3c2)c1", "inhibition": "15.6% (inactive)"},
      {"smiles": "CC(=O)c1cccc(NC(=O)CSc2ccc(-c3sc(C)nc3C)nn2)c1", "inhibition": "-5.12% (inactive)"},
      {"smiles": "Cc1ccccc1NC(=O)/C(C#N)=C/c1ccc[nH]1", "inhibition": "-10.5% (inactive)"},
      {"smiles": "COC(=O)c1ccc(N2CCN(C)CC2)c(NC(=O)COc2ccccc2)c1", "inhibition": "4.25% (inactive)"},
      {"smiles": "COc1ccc(-c2noc(Cn3cc(S(=O)(=O)N4CCCC4)ccc3=O)n2)cc1", "inhibition": "-10.2% (inactive)"},
      {"smiles": "Cc1ccc(/C=N/n2c(-c3ccc(Cl)cc3)n[nH]c2=S)o1", "inhibition": "2.1% (inactive)"},
      {"smiles": "Cc1cc(OCC(=O)N2CCC(C(=O)O)CC2)c2c3c(c(=O)oc2c1)CCC3", "inhibition": "-2.02% (inactive)"},
      {"smiles": "O=C(c1c(F)cccc1F)N1CCN(c2cccc(C(F)(F)F)c2)CC1", "inhibition": "-9.64% (inactive)"},
      {"smiles": "Nc1nc(-c2ccccc2)c(-c2ccccc2)s1", "inhibition": "4.73% (inactive)"},
      {"smiles": "Nc1nc(-c2ccccc2)c(N=Nc2ccc(Cl)cc2)s1", "inhibition": "11.4% (inactive)"},
      {"smiles": "Nc1ccc(N=Nc2ccccc2Cl)c(N)n1", "inhibition": "26.8% (inactive)"},
      {"smiles": "Nc1nc(-c2ccccc2)c(N=Nc2cccnc2)s1", "inhibition": "18% (inactive)"},
      {"smiles": "C=C(C)COc1ccc(-c2[nH]ncc2-c2ccc(OC)cc2)c(O)c1", "inhibition": "9.07% (inactive)"},
      {"smiles": "CC(=O)c1sc(NC(=O)C2CCCN2S(=O)(=O)c2ccccc2F)nc1C", "note": "(stereo not drawn)", "inhibition": "-3.2% (inactive)"},
      {"smiles": "COc1cc(C)ccc1OCCCOc1c(Cl)cccc1Cl", "inhibition": "-6.86% (inactive)"},
      {"smiles": "CC(C)c1ccc(/C=C2\\CC/C(=C\\C=N\\N(C)C)C2=O)cc1", "inhibition": "2.58% (inactive)"},
      {"smiles": "CN(C)/N=C/C=C1\\CC/C(=C\\c2ccc(Br)cc2)C1=O", "inhibition": "5.12% (inactive)"},
      {"smiles": "O=C(Nc1sc2c(c1C(=O)N1CCOCC1)CCCCC2)c1cccnc1", "inhibition": "1.63% (inactive)"},
      {"smiles": "Cc1nccn1CC(=O)N/N=C/c1cccc(O)c1", "inhibition": "-4.69% (inactive)"},
      {"smiles": "COc1cccc(/C=N/NC(=O)Cn2ccnc2C)c1", "inhibition": "-3.78% (inactive)"},
      {"smiles": "Cc1nccn1CC(=O)N/N=C/c1cccs1", "inhibition": "-26.6% (inactive)"},
      {"smiles": "Cc1nccn1CC(=O)N/N=C/c1c[nH]c2ccccc12", "inhibition": "-1.01% (inactive)"},
      {"smiles": "COc1ccc(/C=N/N=C2/NC(=O)C(c3ccccc3)(c3ccccc3)S2)cc1", "inhibition": "9.74% (inactive)"},
      {"smiles": "Cc1cccc(OCc2nnc(SCC(=O)Nc3cccc(C(=O)N4CCOCC4)c3)n2C)c1", "inhibition": "-2.72% (inactive)"},
      {"smiles": "CN(CC(=O)Nc1ccccc1Br)C(=O)COc1cccc2c1OC(C)(C)C2", "inhibition": "-2.61% (inactive)"},
      {"smiles": "Cc1cc(OCC(=O)N(C)C2CCCCC2)ccc1Cl", "inhibition": "1.86% (inactive)"},
      {"smiles": "COc1ccc(C2CC(c3cccs3)=NN2C(=O)CSc2nc(=O)n3ccccc3n2)cc1", "note": "(stereo not drawn)", "inhibition": "-0.56% (inactive)"},
      {"smiles": "Cc1ccc(NC(=O)CN2C(=O)CN=C(c3ccccc3)c3cc(Cl)ccc32)cc1", "inhibition": "24.3% (inactive)"},
      {"smiles": "CN(C)c1ccc(NC(=O)CN2C(=O)CN=C(c3ccccc3)c3ccccc32)cc1", "inhibition": "-10.1% (inactive)"},
      {"smiles": "CCCN(CCC)c1nc(-c2ccccn2)nc2ccccc12", "inhibition": "10.6% (inactive)"},
      {"smiles": "c1ccc(N2CCN(c3nc(-c4ccccn4)nc4ccccc34)CC2)cc1", "inhibition": "18.4% (inactive)"},
      {"smiles": "Oc1ccccc1-c1nc(NCc2ccco2)c2ccccc2n1", "inhibition": "-19.2% (inactive)"},
      {"smiles": "CCC(C)Nc1nc(-c2cccc(OC)c2O)nc2ccccc12", "note": "(stereo not drawn)", "inhibition": "4.38% (inactive)"},
      {"smiles": "c1ccc(CNc2nc(-c3ccccn3)nc3ccccc23)cc1", "inhibition": "24.8% (inactive)"},
      {"smiles": "CN1CCN(c2nc(-c3ccccn3)nc3ccccc23)CC1", "inhibition": "10.9% (inactive)"},
      {"smiles": "C/C(=N\\Nc1nc(-c2ccccn2)nc2ccccc12)c1ccc(F)cc1", "inhibition": "0.16% (inactive)"},
      {"smiles": "c1ccc(CCNc2nc(-c3ccccn3)nc3ccccc23)cc1", "inhibition": "21% (inactive)"},
      {"smiles": "Cc1noc(C)c1C(=O)OCC(=O)Nc1ccc(N2CCOCC2)cc1", "inhibition": "5.46% (inactive)"},
      {"smiles": "O=C(Nc1ccc(OC(F)F)cc1)c1cc(S(=O)(=O)N2CCOCC2)ccc1N1CCCC1", "inhibition": "-1.31% (inactive)"},
      {"smiles": "Cc1[nH]c2ccccc2c1C(=O)CNc1nccs1", "inhibition": "-1.86% (inactive)"},
      {"smiles": "Cc1cccc(-c2nc(C#N)c(N3CCCCC3)o2)c1", "inhibition": "3.65% (inactive)"},
      {"smiles": "COc1ccc(C2(OC)Oc3cc(OC)ccc3C(=O)C2(O)OC)cc1", "note": "(stereo not drawn)", "inhibition": "-14.3% (inactive)"},
      {"smiles": "COC(=O)c1ccccc1NC(=O)C1CCN(S(C)(=O)=O)CC1", "inhibition": "-15.6% (inactive)"},
      {"smiles": "CCCCCN(C(=O)CCC(=O)OCC(=O)c1cccc(OC)c1)c1c(N)n(CCCC)c(=O)[nH]c1=O", "inhibition": "-2.41% (inactive)"},
      {"smiles": "O=C1c2cccc(NCCNCCO)c2C(=O)c2cccc(NCCNCCO)c21", "inhibition": "28% (inactive)"},
      {"smiles": "O=C(O)CCNc1ccc(NCCC(=O)O)c2c1C(=O)c1ccccc1C2=O", "inhibition": "22.7% (inactive)"},
      {"smiles": "OCCNCCO", "inhibition": "-1.33% (inactive)"},
      {"smiles": "O=C(O)c1ccccc1NCCO", "inhibition": "-4.36% (inactive)"}
    ]}
  ]
}
